# Article PMC7862700, “An all-to-all approach to the identification of sequence-specific readers for epigenetic DNA modifications on cytosine”
# Experiments:
# Assay in all cases: DAPPL (digital affinity profiling via proximity ligation, sequencing); 10 mM Tris-HCl pH 7.5, 50 mM NaCl, 1 mM DTT, 4% glycerol, room temperature, 30 min; GST-TFs on glutathione beads, 16-mer random dsDNA library, 0.1% formaldehyde crosslink after washing; high values mean tight binding
# [1] = molecular target: T1, FEV (Homo sapiens, UniProt Q99581 1-238); details: protein: recombinant; tags: N-terminal GST; dsDNA, one strand shown
# T1 sequence: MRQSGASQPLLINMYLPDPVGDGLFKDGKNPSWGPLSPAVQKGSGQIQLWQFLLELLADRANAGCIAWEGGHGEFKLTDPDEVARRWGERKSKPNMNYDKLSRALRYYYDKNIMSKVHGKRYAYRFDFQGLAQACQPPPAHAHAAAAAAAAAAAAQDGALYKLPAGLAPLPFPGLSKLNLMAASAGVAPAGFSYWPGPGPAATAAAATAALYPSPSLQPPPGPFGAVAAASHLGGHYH
# How it was run: (§1)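 Binding signal is given per hexamer as its read frequency for a factor divided by its frequency in the tag-only sample. GST-fused human transcription factors were expressed in yeast, captured on glutathione beads, barcoded with DNA and pooled with that sample, then incubated with 200 nmole of a 16-mer random double-stranded DNA library in Tris/NaCl/DTT/glycerol buffer for 30 min at room temperature. The pools were then washed, crosslinked, proximity-ligated, amplified by PCR and sequenced on an Illumina NextSeq500.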
# [2] = molecular target: ETV5 (Homo sapiens, UniProt P41161 1-510); details: protein: recombinant; tags: N-terminal GST; dsDNA, one strand shown
# How it was run: as §1
# [3] = molecular target: HSF1 (Homo sapiens, UniProt Q00613 1-529); details: protein: recombinant; tags: N-terminal GST; chain copies: 3; dsDNA, one strand shown
# How it was run: as §1
# [4] = molecular target: T2, SPIC (Homo sapiens, UniProt Q8N5J4 1-248); details: protein: recombinant; tags: N-terminal GST; dsDNA, one strand shown
# T2 sequence: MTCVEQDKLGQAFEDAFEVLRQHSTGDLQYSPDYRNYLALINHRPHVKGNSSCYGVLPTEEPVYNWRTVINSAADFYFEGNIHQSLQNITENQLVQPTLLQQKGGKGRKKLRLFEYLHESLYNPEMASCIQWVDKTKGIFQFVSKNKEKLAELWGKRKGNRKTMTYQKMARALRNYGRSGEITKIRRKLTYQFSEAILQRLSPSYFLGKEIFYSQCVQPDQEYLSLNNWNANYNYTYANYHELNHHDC
# How it was run: as §1
# [5] = molecular target: ELF4 (Homo sapiens, UniProt Q99607 1-663); details: protein: recombinant; tags: N-terminal GST; dsDNA, one strand shown
# How it was run: as §1
# [6] = molecular target: T3, ELK4 (Homo sapiens, UniProt P28324-2 1-405); details: protein: recombinant; tags: N-terminal GST; dsDNA, one strand shown
# T3 sequence: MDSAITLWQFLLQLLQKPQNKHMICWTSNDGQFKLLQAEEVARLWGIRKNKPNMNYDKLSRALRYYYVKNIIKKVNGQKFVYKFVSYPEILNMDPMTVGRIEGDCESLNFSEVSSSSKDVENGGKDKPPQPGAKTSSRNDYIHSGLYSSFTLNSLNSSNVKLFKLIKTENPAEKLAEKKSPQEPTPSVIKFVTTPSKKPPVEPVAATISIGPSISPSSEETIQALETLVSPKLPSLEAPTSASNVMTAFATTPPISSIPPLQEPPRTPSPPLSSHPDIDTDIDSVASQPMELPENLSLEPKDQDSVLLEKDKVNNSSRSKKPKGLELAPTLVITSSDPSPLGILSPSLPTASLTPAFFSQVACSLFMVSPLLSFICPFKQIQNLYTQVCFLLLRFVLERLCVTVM
# How it was run: as §1
# [7] = molecular target: T4, ETV2 (Homo sapiens, UniProt O00321 1-342); details: protein: recombinant; tags: N-terminal GST; dsDNA, one strand shown
# T4 sequence: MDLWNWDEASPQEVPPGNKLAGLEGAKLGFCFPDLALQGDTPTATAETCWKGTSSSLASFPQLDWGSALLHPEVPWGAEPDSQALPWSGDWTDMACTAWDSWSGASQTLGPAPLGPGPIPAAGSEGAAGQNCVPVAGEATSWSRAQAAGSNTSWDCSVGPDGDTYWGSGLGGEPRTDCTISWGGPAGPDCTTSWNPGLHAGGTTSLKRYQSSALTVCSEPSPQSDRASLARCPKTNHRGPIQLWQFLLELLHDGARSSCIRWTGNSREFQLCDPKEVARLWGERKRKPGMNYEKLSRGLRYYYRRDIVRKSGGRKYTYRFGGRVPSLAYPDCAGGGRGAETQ
# How it was run: as §1
# [8] = molecular target: T5, ELF3 (Homo sapiens, UniProt P78545 1-371); details: protein: recombinant; tags: N-terminal GST; dsDNA, one strand shown
# T5 sequence: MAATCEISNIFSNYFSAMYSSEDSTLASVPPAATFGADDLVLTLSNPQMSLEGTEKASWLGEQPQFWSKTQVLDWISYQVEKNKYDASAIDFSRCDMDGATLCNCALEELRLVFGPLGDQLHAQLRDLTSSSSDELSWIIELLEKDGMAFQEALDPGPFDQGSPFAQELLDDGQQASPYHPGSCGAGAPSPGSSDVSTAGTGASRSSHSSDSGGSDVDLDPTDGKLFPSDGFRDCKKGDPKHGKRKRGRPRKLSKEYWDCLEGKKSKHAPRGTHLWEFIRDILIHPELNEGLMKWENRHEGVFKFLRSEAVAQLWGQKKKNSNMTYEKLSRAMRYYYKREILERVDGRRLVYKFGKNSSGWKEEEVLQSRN
# How it was run: as §1
# [9] = molecular target: CRX (Homo sapiens, UniProt O43186 1-299); details: protein: recombinant; tags: N-terminal GST; dsDNA, one strand shown
# How it was run: as §1
# [10] = molecular target: ETV1 (Homo sapiens, UniProt P50549 1-477); details: protein: recombinant; tags: N-terminal GST; dsDNA, one strand shown
# How it was run: as §1
# [11] = molecular target: T6, ERF (Homo sapiens, UniProt P50548 1-548); details: protein: recombinant; tags: N-terminal GST; dsDNA, one strand shown
# T6 sequence: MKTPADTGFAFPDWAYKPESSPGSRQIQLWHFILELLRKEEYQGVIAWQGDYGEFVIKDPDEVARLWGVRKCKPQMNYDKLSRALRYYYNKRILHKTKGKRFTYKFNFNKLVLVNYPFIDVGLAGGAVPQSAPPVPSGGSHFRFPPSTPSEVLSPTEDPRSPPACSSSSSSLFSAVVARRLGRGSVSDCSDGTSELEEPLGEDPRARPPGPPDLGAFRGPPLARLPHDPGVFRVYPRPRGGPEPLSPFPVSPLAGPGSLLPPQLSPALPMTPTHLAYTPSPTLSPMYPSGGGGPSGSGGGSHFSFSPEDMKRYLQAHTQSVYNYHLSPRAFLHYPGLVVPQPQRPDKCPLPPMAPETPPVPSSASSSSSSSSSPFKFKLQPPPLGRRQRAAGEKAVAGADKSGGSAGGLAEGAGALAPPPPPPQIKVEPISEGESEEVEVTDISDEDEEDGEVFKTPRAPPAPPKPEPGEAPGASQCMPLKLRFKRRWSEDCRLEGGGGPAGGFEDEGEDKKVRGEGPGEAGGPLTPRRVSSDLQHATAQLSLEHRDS
# How it was run: as §1
# [12] = molecular target: T7, ETV3L (Homo sapiens, UniProt Q6ZN32 1-361); details: protein: recombinant; tags: N-terminal GST; dsDNA, one strand shown
# T7 sequence: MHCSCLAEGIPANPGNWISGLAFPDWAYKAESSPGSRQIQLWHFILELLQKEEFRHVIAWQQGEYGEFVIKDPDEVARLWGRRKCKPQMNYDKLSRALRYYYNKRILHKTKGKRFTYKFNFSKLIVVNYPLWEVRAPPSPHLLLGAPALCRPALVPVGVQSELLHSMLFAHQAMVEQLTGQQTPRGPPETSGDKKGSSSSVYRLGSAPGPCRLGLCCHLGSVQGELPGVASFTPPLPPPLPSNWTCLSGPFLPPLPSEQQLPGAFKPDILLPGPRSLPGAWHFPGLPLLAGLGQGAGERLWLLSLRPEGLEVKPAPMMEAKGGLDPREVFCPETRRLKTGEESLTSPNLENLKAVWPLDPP
# How it was run: as §1
# [13] = molecular target: T8, ETS2 (Homo sapiens, UniProt P15036 1-469); details: protein: recombinant; tags: N-terminal GST; dsDNA, one strand shown
# T8 sequence: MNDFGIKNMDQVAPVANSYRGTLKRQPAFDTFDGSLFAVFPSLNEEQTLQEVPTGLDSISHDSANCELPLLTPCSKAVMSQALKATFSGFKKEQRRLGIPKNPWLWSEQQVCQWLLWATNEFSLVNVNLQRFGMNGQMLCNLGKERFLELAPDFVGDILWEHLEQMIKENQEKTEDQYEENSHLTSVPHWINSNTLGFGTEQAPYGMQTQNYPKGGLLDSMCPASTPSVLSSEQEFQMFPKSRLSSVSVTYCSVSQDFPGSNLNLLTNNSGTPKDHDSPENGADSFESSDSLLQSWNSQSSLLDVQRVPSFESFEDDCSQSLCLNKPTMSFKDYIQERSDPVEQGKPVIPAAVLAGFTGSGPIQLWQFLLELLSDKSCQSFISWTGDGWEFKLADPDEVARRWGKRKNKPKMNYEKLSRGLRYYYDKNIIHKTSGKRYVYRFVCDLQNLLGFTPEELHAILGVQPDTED
# How it was run: as §1
# [14] = molecular target: T9, SPDEF (Homo sapiens, UniProt O95238 1-335); details: protein: recombinant; tags: N-terminal GST; dsDNA, one strand shown
# T9 sequence: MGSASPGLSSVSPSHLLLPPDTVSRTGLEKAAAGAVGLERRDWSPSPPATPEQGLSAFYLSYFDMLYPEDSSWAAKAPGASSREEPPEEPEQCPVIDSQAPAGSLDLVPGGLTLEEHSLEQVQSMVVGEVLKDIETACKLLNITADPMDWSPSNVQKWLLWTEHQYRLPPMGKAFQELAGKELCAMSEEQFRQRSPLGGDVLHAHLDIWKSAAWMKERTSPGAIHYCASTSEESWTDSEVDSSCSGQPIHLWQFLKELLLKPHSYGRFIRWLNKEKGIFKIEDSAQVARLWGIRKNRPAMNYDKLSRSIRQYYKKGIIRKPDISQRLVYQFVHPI
# How it was run: as §1
# [15] = molecular target: T10, ETV7 (Homo sapiens, UniProt Q9Y603 1-341); details: protein: recombinant; tags: N-terminal GST; dsDNA, one strand shown
# T10 sequence: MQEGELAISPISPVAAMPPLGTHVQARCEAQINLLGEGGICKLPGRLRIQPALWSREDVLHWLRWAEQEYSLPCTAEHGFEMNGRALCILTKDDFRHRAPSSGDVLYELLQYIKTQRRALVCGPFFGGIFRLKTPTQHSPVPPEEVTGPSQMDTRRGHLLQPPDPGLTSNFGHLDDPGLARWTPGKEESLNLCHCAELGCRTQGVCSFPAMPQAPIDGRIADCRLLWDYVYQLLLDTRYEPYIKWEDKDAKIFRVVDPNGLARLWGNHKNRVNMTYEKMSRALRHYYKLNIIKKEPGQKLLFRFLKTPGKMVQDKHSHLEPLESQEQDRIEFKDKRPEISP
# How it was run: as §1
# [16] = molecular target: T11, ELF5 (Homo sapiens, UniProt Q9UKW6-2 1-255); details: protein: recombinant; tags: N-terminal GST; dsDNA, one strand shown
# T11 sequence: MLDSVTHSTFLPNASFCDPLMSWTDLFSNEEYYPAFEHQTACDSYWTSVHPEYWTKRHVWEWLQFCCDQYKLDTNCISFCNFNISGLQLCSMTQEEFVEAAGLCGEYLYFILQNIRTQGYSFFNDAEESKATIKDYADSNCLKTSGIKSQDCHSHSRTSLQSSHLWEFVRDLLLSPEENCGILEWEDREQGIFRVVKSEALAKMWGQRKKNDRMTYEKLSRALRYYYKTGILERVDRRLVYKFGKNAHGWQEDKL
# How it was run: as §1
# [17] = molecular target: T12, ETV3 (Homo sapiens, UniProt P41162-2 1-143); details: protein: recombinant; tags: N-terminal GST; dsDNA, one strand shown
# T12 sequence: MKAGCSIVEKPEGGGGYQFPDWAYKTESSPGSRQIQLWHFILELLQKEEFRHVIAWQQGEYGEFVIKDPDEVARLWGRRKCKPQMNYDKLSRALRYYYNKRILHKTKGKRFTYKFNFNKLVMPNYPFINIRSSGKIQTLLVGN
# How it was run: as §1
# [18] = molecular target: ETV6 (Homo sapiens, UniProt P41212 1-452); details: protein: recombinant; tags: N-terminal GST; dsDNA, one strand shown
# How it was run: as §1
# Sequence of HSF1 (Q00613 whole entry): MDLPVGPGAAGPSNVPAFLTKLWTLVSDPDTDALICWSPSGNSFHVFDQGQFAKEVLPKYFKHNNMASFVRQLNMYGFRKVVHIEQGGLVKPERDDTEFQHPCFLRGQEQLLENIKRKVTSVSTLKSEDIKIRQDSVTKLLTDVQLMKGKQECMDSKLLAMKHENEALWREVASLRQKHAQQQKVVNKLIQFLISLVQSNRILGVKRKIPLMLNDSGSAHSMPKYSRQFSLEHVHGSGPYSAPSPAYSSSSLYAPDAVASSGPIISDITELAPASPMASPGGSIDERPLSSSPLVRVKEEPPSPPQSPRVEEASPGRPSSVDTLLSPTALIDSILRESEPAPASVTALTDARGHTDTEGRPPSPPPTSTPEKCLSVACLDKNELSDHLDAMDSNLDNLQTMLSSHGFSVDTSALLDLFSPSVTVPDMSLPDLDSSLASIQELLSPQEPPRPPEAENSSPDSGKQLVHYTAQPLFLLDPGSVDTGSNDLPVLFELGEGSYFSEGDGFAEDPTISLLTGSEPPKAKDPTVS
# Sequence of CRX (O43186 whole entry): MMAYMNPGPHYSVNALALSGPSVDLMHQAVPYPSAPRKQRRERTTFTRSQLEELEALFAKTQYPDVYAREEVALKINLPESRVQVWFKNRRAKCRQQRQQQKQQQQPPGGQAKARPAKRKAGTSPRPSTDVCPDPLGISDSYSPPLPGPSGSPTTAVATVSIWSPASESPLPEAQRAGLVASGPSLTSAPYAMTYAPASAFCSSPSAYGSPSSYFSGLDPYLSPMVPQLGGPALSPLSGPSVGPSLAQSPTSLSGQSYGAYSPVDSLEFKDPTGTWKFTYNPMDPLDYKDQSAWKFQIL
# Sequence of ELF4 (Q99607 whole entry): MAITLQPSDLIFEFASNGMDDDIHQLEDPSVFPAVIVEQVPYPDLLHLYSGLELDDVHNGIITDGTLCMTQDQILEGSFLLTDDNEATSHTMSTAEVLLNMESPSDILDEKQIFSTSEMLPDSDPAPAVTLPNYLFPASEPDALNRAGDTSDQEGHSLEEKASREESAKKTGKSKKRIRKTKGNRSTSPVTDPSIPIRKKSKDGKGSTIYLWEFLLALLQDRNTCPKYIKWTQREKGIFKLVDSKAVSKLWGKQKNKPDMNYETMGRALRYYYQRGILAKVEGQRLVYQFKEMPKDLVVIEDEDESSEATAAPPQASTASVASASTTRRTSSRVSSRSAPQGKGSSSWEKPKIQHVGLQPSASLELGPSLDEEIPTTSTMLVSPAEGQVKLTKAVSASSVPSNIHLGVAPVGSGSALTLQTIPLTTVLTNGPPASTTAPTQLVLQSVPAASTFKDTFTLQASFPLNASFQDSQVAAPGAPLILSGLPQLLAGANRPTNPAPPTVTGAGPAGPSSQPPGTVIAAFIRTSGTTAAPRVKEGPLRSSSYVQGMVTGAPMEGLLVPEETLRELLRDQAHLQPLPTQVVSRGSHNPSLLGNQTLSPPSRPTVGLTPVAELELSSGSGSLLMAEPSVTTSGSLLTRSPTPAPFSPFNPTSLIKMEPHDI
# Sequence of ETV1 (P50549 whole entry): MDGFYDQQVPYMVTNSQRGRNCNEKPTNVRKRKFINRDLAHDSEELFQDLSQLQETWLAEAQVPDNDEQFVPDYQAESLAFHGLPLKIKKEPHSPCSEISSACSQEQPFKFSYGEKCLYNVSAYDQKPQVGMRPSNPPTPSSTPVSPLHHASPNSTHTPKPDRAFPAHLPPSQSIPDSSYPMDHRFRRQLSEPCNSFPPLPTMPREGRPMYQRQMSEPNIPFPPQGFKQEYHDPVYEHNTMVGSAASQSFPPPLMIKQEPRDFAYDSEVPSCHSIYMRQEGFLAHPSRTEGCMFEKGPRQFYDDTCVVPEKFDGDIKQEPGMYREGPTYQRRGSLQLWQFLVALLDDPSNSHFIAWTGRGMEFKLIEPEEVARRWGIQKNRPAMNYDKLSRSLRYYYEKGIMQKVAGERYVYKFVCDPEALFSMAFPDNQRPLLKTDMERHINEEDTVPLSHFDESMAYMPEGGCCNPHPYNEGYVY
# Sequence of ETV5 (P41161 whole entry): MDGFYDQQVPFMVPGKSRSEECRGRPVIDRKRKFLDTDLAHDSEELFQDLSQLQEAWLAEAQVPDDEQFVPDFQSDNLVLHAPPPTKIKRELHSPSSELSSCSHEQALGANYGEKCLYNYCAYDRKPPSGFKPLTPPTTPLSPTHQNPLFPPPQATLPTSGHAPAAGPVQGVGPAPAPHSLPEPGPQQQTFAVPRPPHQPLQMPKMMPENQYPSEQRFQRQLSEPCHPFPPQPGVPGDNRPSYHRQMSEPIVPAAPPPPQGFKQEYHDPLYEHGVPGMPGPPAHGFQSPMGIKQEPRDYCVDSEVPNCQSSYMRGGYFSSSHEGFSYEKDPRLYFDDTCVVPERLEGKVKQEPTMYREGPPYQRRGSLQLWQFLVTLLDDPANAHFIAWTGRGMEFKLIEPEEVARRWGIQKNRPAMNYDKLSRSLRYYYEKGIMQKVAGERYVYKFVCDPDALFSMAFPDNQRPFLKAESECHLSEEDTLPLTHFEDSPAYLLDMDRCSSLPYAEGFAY
# Sequence of ETV6 (P41212 whole entry): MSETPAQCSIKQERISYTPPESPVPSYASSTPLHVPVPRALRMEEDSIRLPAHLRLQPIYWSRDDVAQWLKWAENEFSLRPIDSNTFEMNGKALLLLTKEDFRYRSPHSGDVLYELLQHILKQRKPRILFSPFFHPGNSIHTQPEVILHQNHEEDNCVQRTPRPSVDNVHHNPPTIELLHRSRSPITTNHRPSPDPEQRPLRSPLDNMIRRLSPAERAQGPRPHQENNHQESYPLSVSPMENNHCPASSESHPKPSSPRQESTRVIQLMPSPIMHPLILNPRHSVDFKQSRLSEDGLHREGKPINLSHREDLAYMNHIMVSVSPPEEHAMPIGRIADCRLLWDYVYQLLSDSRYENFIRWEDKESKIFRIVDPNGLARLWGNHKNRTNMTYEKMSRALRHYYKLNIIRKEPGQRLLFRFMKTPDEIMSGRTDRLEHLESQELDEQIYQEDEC
sequence,measurement,setting,value
TAAAAT,binding signal,[1],"1.14 fold enrichment (6-mer frequency, TF over GST control)"
same,binding signal,[2],"1.22 fold enrichment (6-mer frequency, TF over GST control)"
same,binding signal,[3],"1.48 fold enrichment (6-mer frequency, TF over GST control)"
same,binding signal,[4],"1.19 fold enrichment (6-mer frequency, TF over GST control)"
same,binding signal,[5],"1.2 fold enrichment (6-mer frequency, TF over GST control)"
same,binding signal,[6],"1.2 fold enrichment (6-mer frequency, TF over GST control)"
same,binding signal,[7],"1.34 fold enrichment (6-mer frequency, TF over GST control)"
same,binding signal,[8],"1.27 fold enrichment (6-mer frequency, TF over GST control)"
same,binding signal,[9],"1.76 fold enrichment (6-mer frequency, TF over GST control)"
same,binding signal,[10],"1.22 fold enrichment (6-mer frequency, TF over GST control)"
same,binding signal,[11],"1.22 fold enrichment (6-mer frequency, TF over GST control)"
same,binding signal,[12],"1.28 fold enrichment (6-mer frequency, TF over GST control)"
same,binding signal,[13],"1.28 fold enrichment (6-mer frequency, TF over GST control)"
same,binding signal,[14],"1.14 fold enrichment (6-mer frequency, TF over GST control)"
same,binding signal,[15],"1.17 fold enrichment (6-mer frequency, TF over GST control)"
same,binding signal,[16],"1.15 fold enrichment (6-mer frequency, TF over GST control)"
same,binding signal,[17],"1.17 fold enrichment (6-mer frequency, TF over GST control)"
same,binding signal,[18],"1.18 fold enrichment (6-mer frequency, TF over GST control)"
